# In the library only some 19% were active in any assay of this set; here they are far more common.
# HT1080-NT tox = kills 2HG-producing HT-1080-NT fibrosarcoma cells. AID 686970. Potency, µM (titrated, usually from 46.1 µM), most hits filed as cytotoxic. HT-1080-NT fibrosarcoma viability, CellTiter-Glo ATP luminescence, 48 h. 1.6% of 360,000 active;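 note: NT is the 2HG producing partner of a matched IDH1 knockdown line; nearly all actives have a fitted effect of over 55% in size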
#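 A 48-hour cytotoxicity screen used HT-1080-NT cells plated 2 hours before compound delivery. ATP-based CellTiter-Glo luminescence measured viability, normalized to DMSO and no-cell controls.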
# HT1080 IDH1KD tx = toxicity to HT-1080 IDH1 knockdown cells (counter line) | 2% of 360,000 active | HT-1080 IDH1 knockdown viability, ATP luminescence, 48 h | Potency, µM (top dose mostly 46.1 µM), most hits filed as cytotoxic
#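 After a 2 h attachment period, IDH1KD HT-1080 cells took pin-transferred compound for 48 h at 37 °C; ATP-based luminescence after 10 min room-temperature reagent incubation reported viability.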
# ELG1 DNA repair = inhibitors of ELG1-dependent DNA repair in HEK293T cells; HEK293T ELG1-luciferase reporter, luminescence, 16 h; DNA damage induced by 5-fluorouridine; Potency, µM (top dose mostly 46.1 µM), actives largely listed as inhibitors; 2.3% of 330,000 active; AID 504467; note: nearly all actives have a fitted effect of over 55% in size
#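 Reporter activity after DNA damage by 5-fluorouridine is monitored. Compound-treated cells incubate 16 hr at 37 °C, then ONE-Glo is added for 30 min before luminescence reading.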
# TDP1 cell noCPT = qHTS for Inhibitors of human tyrosyl-DNA phosphodiesterase 1 (TDP1): qHTS in cells in absence of CPT; DT40 Tdp1-/- hTDP1 cells, no CPT, ATP luminescence, 48 h; Potency, µM (top dose mostly 46.2 µM), actives largely listed as inhibitors; 15% of 420,000 active; AID 686978, 2013; note: nearly all actives have a fitted effect of over 55% in size
#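 Growth of hTDP1-complemented DT40 Tdp1-knockout cells is measured by ATP luminescence after at least 48 hr compound exposure at 37 °C, with DMSO substituting for the 20 nM CPT used in the parallel screen.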
# IL-1B inflam inh = blocks inflammasome-driven IL-1 beta release | THP-1 LPS/ATP IL-1B secretion, AlphaLISA, 16 h; stronger effect = lower value | activity change, % at 57.5 µM | 4.7% of 360,000 active | AID 743279; in the data active = activity change below about -50%; inconclusive = mostly about -30% to -49%
#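 Secreted IL-1B measured by AlphaLISA bead assay after 16 h compound exposure of THP-1 cells; compounds (final up to 57.5 uM) added 1 h before LPS (250 ng/mL) and ATP (1.25 mM) stimulation; lower signal means less secretion.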
# DT40 TDP1 CPT = DT40-hTDP1 cell growth loss with CPT; chicken DT40 Tdp1-/-;hTDP1 cells + 20 nM CPT, ATP luminescence, 48 h; Potency, µM (top dose mostly 46.2 µM), actives largely listed as inhibitors; 12% of 420,000 active; AID 686979; note: nearly all actives have a fitted effect of over 55% in size
#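 Chicken DT40 Tdp1-/- cells stably complemented with human TDP1 were seeded at 400 cells/well in medium containing 20 nM camptothecin, exposed to pin-transferred compounds, and grown at 37 °C for at least 48 hr. Viability was read as ATP luminescence.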
# Numbers stand for hits; . = inactive; ? = inconclusive; / = no result shown. Unless noted, calls come from the whole dose curve; as a rule, active = well fitted curve in the direction sought with a large enough effect; inconclusive = small, poorly fitted or top-dose-only effect, or another doubt; inactive = no such curve, though single readings can be large; an effect the other way counts as inactive or inconclusive.
SMILES,HT1080-NT tox,HT1080 IDH1KD tx,ELG1 DNA repair,TDP1 cell noCPT,IL-1B inflam inh,DT40 TDP1 CPT
O=C(NCc1ccccn1)[C@@H]1CCCN1C(=O)[C@@H]1CCCN1C(=O)c1ccc(Cl)cc1,.,.,/,.,.,.
COC(=O)Cc1ccc(NC(=S)NCCSc2ccc(Cl)cc2)cc1,.,.,.,21µM,-57,?
Cc1onc(-c2ccccc2)c1-c1nnc(CN2CCN(S(=O)(=O)c3ccccc3)CC2)o1,.,.,?,16µM,.,15µM
Cc1[nH]c2ccccc2c1C(=O)CSc1nc2cc(S(=O)(=O)N3CCCCC3)ccc2o1,.,.,15µM,21µM,.,23µM
O=C(c1cccc(S(=O)(=O)N2CCOCC2)c1)N(Cc1nnc(-c2ccccc2Cl)o1)C1CC1,.,.,?,?,.,?
CCC(=O)C1=C(c2cccc(OC)c2)N(C(=O)CC)n2c(nnc2C2CCCCC2)S1,/,/,/,11.6µM,/,8.2µM
COc1ccc(NC(=S)N2CCC3CC2c2cc(-c4ccc5c(c4)OCO5)ccc23)c(OC)c1 (stereo not drawn),.,.,/,?,.,?
O=C(NNc1ccccc1)OCc1ccccc1,?,3.3µM,/,?,.,?
COc1ccc(N/C=C\C(=O)c2ccc3c(c2)OCO3)cc1OC,.,.,?,.,.,.
Cc1noc2ncnc(NCCc3ccccc3)c12,/,/,/,6.5µM,/,7.3µM
CCCCNC(=S)NNC(=O)c1cc(-c2ccncc2)nc2ccccc12,.,.,.,.,.,.
CCSc1nc2cc(S(=O)(=O)N3CCOCC3)ccc2o1,.,.,.,?,.,?
Cc1cc(C)c(C)c(OCCNCc2ccccc2)c1,?,14.6µM,?,?,-93.3,?
COc1ccc(-c2nc(-c3ccc(NC(=O)c4ccncc4)cc3)no2)cc1OC,.,.,?,7.3µM,.,5.2µM
Cc1ccc(C(=O)Nc2ccc(-c3nc4ccccc4s3)c(O)c2)c(C)c1,/,/,/,?,/,10µM
CC1CCC(C(C)(C)O)CC2=C1CCC2C (stereo not drawn),/,/,/,.,/,.
Cc1c(C)c(C)c2[nH]c(-c3ccc4c(c3)OCO4)nc2c1C,?,.,.,18.4µM,.,?
COCCN(C(=O)CCC(=O)Nc1cc(C)on1)C(C(=O)NC1CCCC1)c1ccc(C)cc1 (stereo not drawn),.,.,.,0.33µM,.,?
O=C1CN(C(=O)c2cc3ccccc3oc2=O)C(c2ccc(F)cc2)c2cc(F)ccc2N1 (stereo not drawn),.,.,.,.,.,?
CCOC(=O)c1c(C)[nH]c(C)c1S(=O)(=O)N1CCCC(C(=O)NCc2ccc(N(C)C)cc2)C1 (stereo not drawn),/,/,/,.,/,?
CCC/C(=N\NC(=O)C1CC1)c1ccc(Br)cc1,.,.,.,.,.,.
Cc1onc(-c2ccccc2)c1C(=O)NNC(=S)NC(=O)c1ccc(Cl)cc1Cl,.,?,.,?,.,?
CC(C)C[C@@H](CN1CCC[C@H]1CN1C(=O)C(=O)NC[C@@H]1Cc1ccc(O)cc1)N1C[C@H](Cc2ccc(O)cc2)N(CCc2ccccc2)C(=O)C1=O,.,.,/,.,.,.
O=C(NC1CCCCC1)N(CCN1CCOCC1)Cc1cc2cc3c(cc2[nH]c1=O)OCCO3,.,.,?,?,.,13µM
CN(C)CC1CC/C(=C\c2ccc(O)cc2)C1=O (stereo not drawn),?,5.17µM,/,1.3µM,-113.2,0.581µM
O=c1cnn(Cc2ccc(Cl)c(Cl)c2)c2ccccc12,.,.,.,14.6µM,.,20.6µM
COc1cccc(N(C(=O)c2snc(C(N)=O)c2N)C(C(=O)NCC2CCCO2)c2ccc3ncccc3c2)c1 (stereo not drawn),.,.,.,.,.,.

# Screening data deposited in PubChem by National Center for Advancing Translational Sciences (NCATS).
